Experimental data published in PubChem BioAssay (Tox21).
Records with an inconclusive call do not appear. Active and inactive are the calls of the source. Unless noted, calls come from the whole dose curve; as a rule, active = well fitted curve in the direction sought with a large enough effect in the repeat runs; inconclusive = weak or mixed curves; inactive = no such curve, though single readings can be large; an effect the other way counts as inactive or inconclusive.

Experiments:
[1] = biological target: Peroxisome proliferator-activated receptor gamma (Homo sapiens) (UniProt P37231); experiment: qHTS assay to identify small molecule agonists of the peroxisome proliferator-activated receptor gamma (PPARg) signaling pathway (AID 743094; active = well fitted activation curve with a large enough effect in the signal ratio in the repeat runs, not every such curve was filed as active; the % refers to the signal ratio)
How it was run: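 Agonist activity was taken from a beta-lactamase reporter (FRET substrate, 1 h at room temperature) in HEK293H cells carrying a PPARg UAS-bla construct. Compounds in DMSO were incubated 17 h at 37C after a 5 h cell pre-incubation.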

[2] = biological target: Peroxisome proliferator-activated receptor gamma (Homo sapiens) (UniProt P37231); experiment: qHTS assay to identify small molecule antagonists of the peroxisome proliferator-activated receptor gamma (PPARg) signaling pathway (AID 743191; calls by dose curve; note: series mostly up to about 63 µM; nearly all actives have a fitted effect of over 30% in size)
How it was run: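 Beta-lactamase reporter under UAS control in HEK293H PPARg-bla cells; compound treatment 17 h at 37C. Read-out: fluorescence intensity after 1 h room-temperature incubation with LiveBLAzer B/G FRET substrate.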

[3] = qHTS assay to identify small molecule antagonists of the peroxisome proliferator-activated receptor gamma (PPARg) signaling pathway - cell viability counter screen (AID 743194); note: nearly all actives have a fitted effect of over 55% in size
How it was run: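 Viability was measured as CellTiter-Glo luminescence in GeneBLAzer PPARg UAS-bla HEK293H cells. These cells had been exposed 17 h at 37 C to compounds together with rosiglitazone at 50 nM final, with the beta-lactamase readout taken in the same wells.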

[4] = qHTS assay for small molecule agonists of the antioxidant response element (ARE) signaling pathway (AID 743202; active = well fitted activation curve with a large enough effect in the signal ratio in the repeat runs, not every such curve was filed as active; the % refers to the signal ratio)
How it was run: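 Beta-lactamase reporter activity, read as fluorescence intensity, reflects ARE/Nrf2 pathway induction in HepG2 cells after 16 h compound exposure at 37 C; substrate loading was 2 h at room temperature.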

[5] = qHTS assay for small molecule agonists of the antioxidant response element (ARE) signaling pathway - cell viability counter screen (AID 743203; calls by dose curve; note: nearly all actives have a fitted effect of over 55% in size)
How it was run: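 Viability counter screen: CellTiter-Glo luminescence, read after 30 min at room temperature, in ARE-bla HepG2 wells. Compound exposure lasted 16 h at 37C/5% CO2, following a 5 h pre-incubation of the cells after plating.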

[6] = qHTS assay for small molecule activators of the heat shock response signaling pathway - cell viability counter screen (AID 743209); note: nearly all actives have a fitted effect of over 50% in size
How it was run: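 Cytotoxicity counter screen run in the same wells as the heat-shock bla reporter assay: HeLa HSE-bla cells, 5 h compound exposure at 37 C, viability read by CellTiter-Glo luminescence.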

[7] = qHTS assay to identify small molecule agonists of the peroxisome proliferator-activated receptor delta (PPARd) signaling pathway - cell viability counter screen (AID 743211); note: nearly all actives have a fitted effect of over 55% in size
How it was run: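 Viability of GeneBLAzer PPARd UAS-bla HEK293H cells was assessed after 17 h compound incubation at 37C, using CellTiter-Glo reagent added after the reporter read and luminescence recorded 30 min later.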

[8] = qHTS assay to identify small molecule agonists of the farnesoid-X-receptor (FXR) signaling pathway - cell viability counter screen (AID 743218); note: nearly all actives have a fitted effect of over 45% in size
How it was run: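 Viability counter screen in the same wells: CellTiter-Glo luminescence, 30 min room-temperature incubation, measured after the beta-lactamase read. Cells were GeneBLAzer FXR-UAS-bla HEK 293T, compound-treated 16 h at 37C.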

[9] = qHTS assay to identify small molecule antagonists of the farnesoid-X-receptor (FXR) signaling pathway - cell viability counter screen (AID 743221; active = well fitted cell-killing curve with a large enough effect in the repeat runs, not every such curve was filed as active; note: nearly all actives have a fitted effect of over 50% in size)
How it was run: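 Quantitative HTS of the Tox21 10K library run in parallel with the beta-lactamase reporter read. HEK 293T cells carrying a UAS-driven bla reporter got compound and 50 uM CDCA (final) for 16 h; ATP-based luminescence followed.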

[10] = biological target: Vitamin D3 receptor (Homo sapiens) (UniProt P11473); experiment: qHTS assay to identify small molecule agonists of the vitamin D receptor (VDR) signaling pathway (AID 743222; calls by dose curve)
How it was run: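 Agonist mode, beta-lactamase reporter: fluorescence from LiveBLAzer B/G FRET substrate (2 h, room temperature) read after 16 h compound treatment at 37 C of VDR-bla cells, which were pre-incubated 4 h after seeding.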

[11] = biological target: Aryl hydrocarbon receptor (Homo sapiens) (UniProt P35869); experiment: qHTS assay to identify small molecule that activate the aryl hydrocarbon receptor (AhR) signaling pathway (AID 743085);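 note: HG2L7.5c1 human HepG2 liver cells with stably integrated DRE-driven firefly reporter; series mostly up to about 70 µM; nearly all actives have a fitted effect of over 15% in size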
How it was run: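 Steps: seed HepG2-AhR-luc cells; allow 5 h at 37C; pin-transfer test compound or vehicle; incubate 24 h at 37C; add viability dye (30 min, 37C) and read fluorescence; add luciferase substrate (30 min, RT) and read luminescence.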

[12] = qHTS assay for small molecule activators of the heat shock response signaling pathway (AID 743210; active = well fitted activation curve with a large enough effect in the signal ratio in the repeat runs, with a control signal flat, not every such curve was filed as active; the % refers to the signal ratio;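 note: HeLa cells with beta-lactamase reporter driven by heat shock elements; series mostly up to about 63 µM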)
How it was run: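 Fluorescence from a cleaved B/G FRET substrate (2.5 h, room temp) reports HSE-driven beta-lactamase in HeLa cells treated 5 h at 37 C with DMSO-dissolved compounds.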

[13] = biological target: Peroxisome proliferator-activated receptor delta (Homo sapiens) (UniProt Q03181); experiment: qHTS assay to identify small molecule agonists of the peroxisome proliferator-activated receptor delta (PPARd) signaling pathway (AID 743212; calls by dose curve;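 note: HEK293H cells with PPARd UAS beta-lactamase reporter GeneBLAzer system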)
How it was run: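 Steps: seed PPARd-bla HEK293H cells; incubate 5 h, 37 C, 5% CO2; add compounds in DMSO; incubate, 37 C; add LiveBLAzer B/G FRET substrate; hold 2 h at room temperature; measure fluorescence.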

[14] = qHTS assay to identify small molecule antagonists of the peroxisome proliferator-activated receptor delta (PPARd) signaling pathway - cell viability counter screen (AID 743213); note: nearly all actives have a fitted effect of over 50% in size
How it was run: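 PPARd-bla HEK293H cells (3000/well) got compound plus 300 nM L165041 agonist for 17 h at 37 C. Viability in the same wells came from CellTiter-Glo luminescence after 30 min at room temperature.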

[15] = biological target: Bile acid receptor (Homo sapiens) (UniProt Q96RI1); experiment: qHTS assay to identify small molecule agonists of the farnesoid-X-receptor (FXR) signaling pathway (AID 743220; active = well fitted activation curve with a large enough effect in the signal ratio in the repeat runs, not every such curve was filed as active; the % refers to the signal ratio)
How it was run: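 FXR-UAS-bla HEK 293T cells carrying a UAS-driven beta-lactamase reporter were plated for 5 h at 37C/5% CO2, then exposed to DMSO-dissolved Tox21 10K compounds for 16 h at 37C. A LiveBLAzer B/G FRET substrate was loaded for 2 h at room temperature before fluorescence reading.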

[16] = biological target: Peroxisome proliferator-activated receptor delta (Homo sapiens) (UniProt Q03181); experiment: qHTS assay to identify small molecule antagonists of the peroxisome proliferator-activated receptor delta (PPARd) signaling pathway (AID 743215; active = well fitted inhibition curve with a large enough effect in the signal ratio in the repeat runs, not every such curve was filed as active; the % refers to the signal ratio;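 note: cells stimulated with agonist L165041 at 300 nM final during compound exposure; series mostly up to about 62 µM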)
How it was run: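 Agonist L165041 (300 nM final) added with compound to PPARd-bla HEK293H UAS-bla reporter cells; 17 h incubation at 37 C. Read-out: LiveBLAzer FRET substrate, 2 h at room temperature, fluorescence intensity.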

[17] = qHTS assay to identify small molecule that activate the aryl hydrocarbon receptor (AhR) signaling pathway - cell viability counter screen (AID 743086);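 note: HepG2 liver cells carrying the AhR DRE luciferase reporter; series mostly up to about 70 µM; nearly all actives have a fitted effect of over 45% in size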
How it was run: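 Cytotoxicity counter screen: CellTiter-Fluor signal (30 min, 37 C) in 4000 HepG2 cells/well carrying the DRE-luciferase reporter, following 24 h compound exposure at 37 C.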

[18] = biological target: Vitamin D3 receptor (Homo sapiens) (UniProt P11473); experiment: qHTS assay to identify small molecule antagonists of the vitamin D receptor (VDR) signaling pathway (AID 743223; active = well fitted inhibition curve with a large enough effect in the signal ratio in the repeat runs, not every such curve was filed as active; the % refers to the signal ratio)
How it was run: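 Fluorescence from LiveBLAzer B/G FRET substrate, read after 2 h at room temperature, reflects beta-lactamase reporter activity in VDR-bla cells treated 16 h at 37C with compounds and agonist 1alpha,25-dihydroxyvitamin D3 (3 nM final).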

[19] = biological target: Bile acid receptor (Homo sapiens) (UniProt Q96RI1); experiment: qHTS assay to identify small molecule antagonists of the farnesoid-X-receptor (FXR) signaling pathway (AID 743217; active = well fitted inhibition curve with a large enough effect in the signal ratio in the repeat runs, not every such curve was filed as active; the % refers to the signal ratio)
How it was run: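 Antagonist mode: chenodeoxycholic acid at 50 uM final stimulates a UAS-driven beta-lactamase reporter in HEK 293T FXR-bla cells during 16 h, 37C compound exposure. Read-out is FRET substrate fluorescence after 2 h at room temperature.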

[20] = qHTS assay to identify aromatase inhibitors - cell viability counter screen (AID 743084);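 note: cells stimulated with testosterone during compound exposure; nearly all actives have a fitted effect of over 55% in size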

Measured: Potency

Chain of Bile acid receptor (Homo sapiens) (Q96RI1 whole entry, looked up): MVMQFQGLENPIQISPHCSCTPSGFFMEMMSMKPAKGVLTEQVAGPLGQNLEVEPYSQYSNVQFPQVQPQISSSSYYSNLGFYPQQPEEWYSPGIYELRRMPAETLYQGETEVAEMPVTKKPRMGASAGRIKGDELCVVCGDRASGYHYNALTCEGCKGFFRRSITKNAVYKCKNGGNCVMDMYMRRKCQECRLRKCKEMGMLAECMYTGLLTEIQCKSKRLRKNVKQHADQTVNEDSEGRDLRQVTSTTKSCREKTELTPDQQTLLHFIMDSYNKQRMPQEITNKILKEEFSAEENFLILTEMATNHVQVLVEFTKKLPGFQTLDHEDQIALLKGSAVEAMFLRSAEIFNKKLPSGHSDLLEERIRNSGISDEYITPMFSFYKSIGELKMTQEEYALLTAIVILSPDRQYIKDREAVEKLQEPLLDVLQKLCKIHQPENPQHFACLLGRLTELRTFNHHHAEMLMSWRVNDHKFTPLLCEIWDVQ
Chain of Peroxisome proliferator-activated receptor gamma (Homo sapiens) (P37231 whole entry, looked up): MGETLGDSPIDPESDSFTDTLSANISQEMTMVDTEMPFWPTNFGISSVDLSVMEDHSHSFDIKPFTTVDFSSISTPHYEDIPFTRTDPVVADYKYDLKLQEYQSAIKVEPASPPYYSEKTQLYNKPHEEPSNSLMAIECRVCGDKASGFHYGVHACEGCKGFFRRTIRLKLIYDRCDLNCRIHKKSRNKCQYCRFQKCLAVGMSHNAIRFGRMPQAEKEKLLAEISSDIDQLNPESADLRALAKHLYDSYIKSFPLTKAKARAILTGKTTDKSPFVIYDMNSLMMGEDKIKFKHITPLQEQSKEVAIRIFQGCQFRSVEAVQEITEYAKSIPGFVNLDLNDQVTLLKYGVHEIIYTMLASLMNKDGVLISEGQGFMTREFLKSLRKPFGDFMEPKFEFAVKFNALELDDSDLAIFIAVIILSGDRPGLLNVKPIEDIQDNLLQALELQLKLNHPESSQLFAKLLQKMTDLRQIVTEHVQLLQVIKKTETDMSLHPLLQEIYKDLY
Chain of Peroxisome proliferator-activated receptor delta (Homo sapiens) (Q03181 whole entry, looked up): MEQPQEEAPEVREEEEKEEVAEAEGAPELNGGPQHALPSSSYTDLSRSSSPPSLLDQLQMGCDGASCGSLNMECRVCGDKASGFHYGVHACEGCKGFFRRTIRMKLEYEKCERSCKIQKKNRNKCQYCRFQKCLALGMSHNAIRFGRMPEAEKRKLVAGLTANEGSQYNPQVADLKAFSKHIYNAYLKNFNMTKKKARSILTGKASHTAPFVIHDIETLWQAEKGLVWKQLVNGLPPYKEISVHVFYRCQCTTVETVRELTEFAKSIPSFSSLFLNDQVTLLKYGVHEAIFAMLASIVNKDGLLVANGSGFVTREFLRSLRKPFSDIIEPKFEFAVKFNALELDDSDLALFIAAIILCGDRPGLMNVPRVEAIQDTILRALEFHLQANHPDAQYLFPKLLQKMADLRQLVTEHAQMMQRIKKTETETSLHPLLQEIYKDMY
Chain of Vitamin D3 receptor (Homo sapiens) (P11473 whole entry, looked up): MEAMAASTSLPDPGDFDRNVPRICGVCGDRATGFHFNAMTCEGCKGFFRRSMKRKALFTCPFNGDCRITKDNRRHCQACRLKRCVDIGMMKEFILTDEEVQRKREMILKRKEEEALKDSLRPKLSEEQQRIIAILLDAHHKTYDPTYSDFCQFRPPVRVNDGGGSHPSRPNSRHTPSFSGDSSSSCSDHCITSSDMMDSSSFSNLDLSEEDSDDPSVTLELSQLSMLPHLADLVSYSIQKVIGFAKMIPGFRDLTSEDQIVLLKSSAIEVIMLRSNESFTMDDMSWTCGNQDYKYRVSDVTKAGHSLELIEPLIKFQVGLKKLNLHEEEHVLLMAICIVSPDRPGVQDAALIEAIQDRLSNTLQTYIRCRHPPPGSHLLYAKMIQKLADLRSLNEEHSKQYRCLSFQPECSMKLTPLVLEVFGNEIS
Chain of Aryl hydrocarbon receptor (Homo sapiens) (P35869 whole entry, looked up): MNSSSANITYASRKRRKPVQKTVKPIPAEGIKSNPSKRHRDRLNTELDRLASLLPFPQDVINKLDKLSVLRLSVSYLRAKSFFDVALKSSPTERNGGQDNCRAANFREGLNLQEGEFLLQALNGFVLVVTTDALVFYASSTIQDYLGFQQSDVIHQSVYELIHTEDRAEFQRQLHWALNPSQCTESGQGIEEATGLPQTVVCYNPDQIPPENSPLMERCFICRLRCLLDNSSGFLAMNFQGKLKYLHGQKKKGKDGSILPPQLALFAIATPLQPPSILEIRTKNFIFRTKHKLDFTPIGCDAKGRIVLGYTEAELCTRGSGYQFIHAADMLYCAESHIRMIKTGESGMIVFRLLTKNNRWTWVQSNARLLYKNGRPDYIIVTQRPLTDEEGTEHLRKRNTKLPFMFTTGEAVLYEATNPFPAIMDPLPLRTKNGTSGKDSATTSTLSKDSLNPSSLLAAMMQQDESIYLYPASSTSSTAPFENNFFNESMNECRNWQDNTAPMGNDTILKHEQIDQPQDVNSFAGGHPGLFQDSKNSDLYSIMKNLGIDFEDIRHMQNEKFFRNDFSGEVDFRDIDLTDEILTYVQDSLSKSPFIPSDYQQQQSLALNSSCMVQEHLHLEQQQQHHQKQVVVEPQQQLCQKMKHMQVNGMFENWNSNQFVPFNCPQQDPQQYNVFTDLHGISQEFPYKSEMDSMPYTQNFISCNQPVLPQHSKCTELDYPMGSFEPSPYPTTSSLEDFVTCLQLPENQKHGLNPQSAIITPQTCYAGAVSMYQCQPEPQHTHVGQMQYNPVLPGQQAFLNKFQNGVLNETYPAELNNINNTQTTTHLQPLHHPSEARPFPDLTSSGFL

COc1cc2c(cc1OC)-c1cc3ccc(OC)c(OC)c3c[n+]1CC2
inactive: [1] | [2] | [3] | [4] | [5] | [6] | [7] | [8] | [9] | [10]

Cc1ncc([C@@H](CCCCCCc2ccc3c(n2)NCCC3)CC(=O)O)cn1
inactive: [11] | [1] | [5] | [12] | [7] | [13] | [14] | [8] | [15] | [9] | [10]

Cc1onc(-c2c(Cl)cccc2Cl)c1C(=O)Cl
not listed: [1] | [2] | [11] | [15] | [17] | [18] | [19] | [20]
inactive: all other assays above

NCCCC(N)(C(=O)O)C(F)F (configuration not stated)
inactive: [17] | [3] | [4] | [5] | [14] | [8] | [9] | [10] | [18]

C=C(C)C(=O)OCC1CCCO1 (configuration not stated)
not listed: [1] | [2] | [11] | [14] | [20]
inactive: all other assays above

O=[N+]([O-])c1cncn1CCN1CCOCC1
inactive: [2] | [3] | [4] | [5] | [6] | [7] | [14] | [8] | [9] | [10] | [18]

[K+]
not listed: [1] | [2] | [11] | [17] | [18]
inactive: all other assays above

O=C(O)CCCC[P+](c1ccccc1)(c1ccccc1)c1ccccc1
inactive: [2] | [3] | [4] | [5] | [6] | [12] | [13] | [14] | [8] | [9] | [10]

NC(=O)NC1N=C([O][Al])NC1=O (configuration not stated)
inactive: [2] | [3] | [5] | [7] | [14] | [8] | [15] | [9]
